# Bioassay records deposited in PubChem BioAssay by National Center for Advancing Translational Sciences (NCATS).
# In the library only some 6.7% were active in any assay of this set; here they are far more common.
# SW480 rerep: DNA re-replication induction in SW480 cells; SW480 DNA re-replication, Hoechst DNA content imaging, 48 h; Potency, µM (series often up to 46.1 µM), without a hit: at the highest dose re-replication activation, actives largely listed as activators; actives 1.8% (n = 340,000); also: % of control where 0% means no effect; nearly all actives have a fitted effect of over 55% in size
#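 First, 250 cells per well were seeded. Next, compound or vehicle (23 nL) was pinned in, plates sat 48 hr at 37 C. Finally Hoechst was added for 40 min before fluorescence scanning.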
# MCF10A rerep: induces DNA re-replication in MCF 10a normal breast cells | actives 2.9% (n = 350,000) | Potency, µM (doses to about 46.1 µM), without a hit: at the top dose activity, positive = re-replication, hits mostly activators | MCF 10A DNA re-replication, Hoechst nuclear intensity, 48 h; also: % of control where 0% means no effect; nearly all actives have a fitted effect of over 50% in size
# PINK1 expr mod: changes PINK1 expression. PINK1 immunofluorescence, high-content cytometry, 24 h. actives 0.2% (n = 410,000). Potency, µM (top dose mostly 76.6 µM), for the others: at the highest dose activation (PINK1 increase), usual class: activators. AID 624263; active = well fitted activation curve with a large enough effect; inconclusive = small, poorly fitted or top-dose-only effect; cell line not stated here; also: % of control where 0% means no effect; nearly all actives have a fitted effect of over 65% in size
#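 Readout is PINK1 immunofluorescence, quantified alongside mitochondrial, cell and nuclear markers by laser-scanning microplate cytometry. Cells from a stable line were exposed to compound titrations (5 concentrations) for 24 hours, with CCCP controls.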
# KB-3-1 tox: KB-3-1 parental cell cytotoxicity; KB-3-1 viability, CellTiter-Glo ATP luminescence, 72 h; Potency, µM (titrated, usually from 46.1 µM), hits mostly cytotoxic; actives 1.4% (n = 400,000); AID 1347075; also: % is scaled to controls: 0 for no effect and ±100 for the full control effect; nearly all actives have a fitted effect of over 60% in size
#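 Screening of KB-3-1 cells (DMEM, 10% FBS, phenol-red free) ran from lowest to highest compound concentration; after 72 h at 37 °C viability was read luminescently and curves fitted.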
# KB-V1 cytotox: kills drug-selected multidrug resistant KB-V1 cells. KB-V1 MDR cells viability, CellTiter-Glo, 72 h. Potency, µM (series often up to 46.1 µM), hits mostly cytotoxic. actives 3.4% (n = 400,000). AID 1347076; also: % is scaled to controls: 0 for no effect and ±100 for the full control effect; nearly all actives have a fitted effect of over 60% in size
#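 Cytotoxicity toward P-gp-expressing KB-V1 cells was determined as loss of CellTiter-Glo luminescence after 72 h at 37 degrees C. Compounds were tested in quantitative HTS format across a concentration range, with curves fitted to normalized data.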
# * hit, by the source's call; i = inactive; ? = inconclusive; nt = not tested or not shown; [ ] = dose if it differs, or a comment. Unless noted, calls follow the shape of the dose curve; as a rule, active = well fitted curve in the direction sought with a large enough effect; inconclusive = small, poorly fitted or top-dose-only effect, or another doubt; inactive = no such curve, though single readings can be large; an effect the other way counts as inactive or inconclusive. Potency is read from the fitted curve at half-maximal effect.
SMILES,SW480 rerep,MCF10A rerep,PINK1 expr mod,KB-3-1 tox,KB-V1 cytotox
O=C(Nc1ccc(N2CCCCC2)c(Cl)c1)c1ccc2c(c1)OCCO2,-2%[9.22 µM],?,0%,16µM*,?
CCOC(=O)CSC1=NC(=O)CS1,?,21µM*,3%,i,i
COc1ccc(NS(=O)(=O)c2cc(C)ccc2NC(=O)c2cc(C)oc2C)cc1,0.73µM*,0.65µM*,5%,0.041µM*,0.26µM*
Cc1cccc(-n2ccnc2SCC(=O)Nc2nccs2)c1,-6%,9%,-1%,i,i
COc1ccc(Cc2c(-c3ccc(Cl)cc3)nc3c(C)cc(Br)cn23)c(C)c1,nt,nt,4%,?,?
CSc1ccc(CN2CCC2(C)C(=O)NCc2cccs2)cc1 (stereo not drawn),nt,nt,0%,i,i
CCN(CC)S(=O)(=O)c1ccc2oc(C(=O)N3CCc4ccccc4C3)c(C)c2c1,-2%,19%,1%,?,9.2µM*
CC1CCN(C(C)C(=O)Nc2cc(S(=O)(=O)N3CCCCC3)ccc2Cl)CC1 (stereo not drawn),0%,5%,5%,?,15µM*
Cc1ccc(-c2cnc(C3CC3)o2)cc1S(=O)(=O)Nc1ccccc1,-5%,?,0%,7.3µM*,?
COc1ccc(C2=NN(c3ccc(C=O)cc3)C(c3ccccc3)C2)cc1 (stereo not drawn),?,?,0%,i,i
CC(C)[C@H](NS(=O)(=O)c1ccccc1)C(=O)OCc1cc([N+](=O)[O-])cc2c1OCOC2,2%,2%,-1%,i,i
Cc1cccc(N(CC(=O)N2CCN(c3ccccc3F)CC2)S(C)(=O)=O)c1,0%,-2%,0%,i,i
Cc1ncc2c(c1CNC(=O)c1ccc3c(c1)OCO3)CCN(C(=O)c1cccc(-n3cccn3)c1)C2,nt,nt,-1%,nt,nt
CC1CCN(c2ccc3c(c2)S(=O)(=O)c2cccc(C(=O)NCc4cccc(F)c4)c2C3=O)CC1,10%,?,-1%,i,i
CC(=O)c1ccc(N2CCN(c3ncnc4onc(-c5ccc(Cl)cc5)c34)CC2)cc1,nt,nt,2%,i,i
CCOc1cc(C=C(C(=O)OC)C(=O)OC)ccc1OCc1ccc([N+](=O)[O-])cc1,15µM*,0.65µM*,-2%,18µM*,?
COc1cc(/C=C2/C(=N)N3C=CSC3=NC2=O)ccc1OCCCOc1c(C)cccc1C,-1%,0%,8%[38.3 µM],i,?
CC(C)[C@H](N)c1nnc(SCc2ccc(Cl)cc2)o1,-22%,0%,-4%,i,16µM*
COc1ccc2c(c1)-c1c(ssc1=S)C(C)(C)N2S(=O)(=O)c1ccc(C)cc1,7.3µM*,5.2µM*,18%,?,5.8µM*
COCCCN(C(=O)Cc1coc2cc(C)c(C)cc12)c1c(N)n(Cc2ccccc2)c(=O)[nH]c1=O,-37%,-4%,-4%,i,i
CC(C)c1ccc(/C=N/NC(=O)c2cccc(Cl)c2)cc1,?,5.8µM*,9%,13µM*,8.2µM*
COc1ccc(/C=C/c2ccnc3ccccc23)cc1,nt,nt,6%,i,i
COc1ccccc1NS(=O)(=O)c1cccc(NC(=O)c2ccc3ccccc3n2)c1,-60%,-33%,3%,?,2.6µM*
CC(C)CC(=O)Nc1ccc(S(=O)(=O)N2CCCC2)cc1,-8%,0%,-1%,i,i
Cc1cc(C)nc(SCCCn2c(=O)[nH]c3ccccc32)n1,-4%,1%,-1%,i,9.2µM*
SMILES,SW480 rerep,MCF10A rerep,PINK1 expr mod,KB-3-1 tox,KB-V1 cytotox
O=S1(=O)N=C(OCc2ccccc2)c2ccccc21,nt,nt,nt,i,i
CN(C)S(=O)(=O)c1ccc(C(=O)/C=C/c2cccnc2)cc1,21µM*,16µM*,-2%,i,?
O=C(O)CCCC(=O)N1CC(=O)Nc2ccccc21,-8%,-5%,-1%,i,i
Cc1cccn2cc(COc3cccc([N+](=O)[O-])c3)nc12,-15%,4%,2%,i,i
O=C(NCC1Cc2cc(F)cc(-c3cccnc3)c2O1)c1cnn(-c2ccccc2)c1 (stereo not drawn),nt,nt,2%,nt,nt
CCOC(=O)Nc1ccc2nc(Sc3ccc(Cl)cc3)sc2c1,16µM*,?,10%,i,i
COc1ccccc1N1CCN(C(=O)c2cc(C)oc2C)CC1,25%,?,4%,?,?
COC(=O)c1cc(Cc2ccc(N)c(C(=O)OC)c2)ccc1N,2%,4%,0%,?,21µM*
COc1ccc(C(C(=O)NC2CCCC2)N(C(=O)c2snc(-c3ccc(F)cc3)c2N)c2ccccc2)cc1 (stereo not drawn),17%,2%,13µM*,i,i
COc1ccccc1C1CN(CCNC(=O)c2cnsn2)Cc2ccccc2O1 (stereo not drawn),nt,nt,1%,nt,nt
C=CCN(c1ccccc1)S(=O)(=O)c1cccc(C(=O)NCc2ccco2)c1,2%,1%,0%,i,18µM*
O=c1c2c3c(sc2nnn1Cc1ccc(F)cc1)CCCC3,nt,nt,0%,i,i
CCOC(=O)c1c(C)n(S(=O)(=O)c2ccc(C)cc2)c2ccc(NS(=O)(=O)c3ccc(C)cc3)cc12,nt,nt,1%,i,?
COc1cc(C(=O)OCc2ccc(C)cc2)cc(NC(=O)c2cccs2)c1OC,?,23µM*,10%,i,?
CCCCCCn1c2c(c(=N)c3c1CCC3)CCC2,1%,15%,6%[38.3 µM],2.1µM*,i
CCOC(=O)c1c(C)[nH]c(C)c1S(=O)(=O)N1CCC(C(=O)N2CCN(c3cc(C)ccc3C)CC2)CC1,nt,nt,1%,16µM*,i
COC(=O)c1ccc(Cn2c(SCc3ccc(F)cc3)nc3ccncc32)cc1,nt,nt,-1%,i,i
Cc1cc(F)ccc1C(O)c1ncc(-c2ccccc2C(F)(F)F)[nH]1 (stereo not drawn),nt,nt,0%,i,?
COc1cc(/C=C/c2nc(C#N)c(NC(C)c3ccccc3)o2)cc(OC)c1OC (stereo not drawn),nt,nt,1%,nt,nt
COC(=O)[C@]12CCCCC=C1N(CCc1ccc(OC)c(OC)c1)C(=O)[C@H](CC(=O)NCc1ccc(C)o1)C2,nt,nt,nt,i,?
Cc1ccccc1C(=O)NNC(=S)Nc1cccc(C(F)(F)F)c1,3%,?,?,?,?
Cc1ccc(NC(=O)CN(C)C(=O)Cc2coc3cc(C)c(C)cc23)cc1,-26%,3%,4%,i,i
CCN1CCN(C(=O)NCc2ccccc2)CC1,130%,?,0%,i,?
O=C(C1=C[C@@H](c2coc3ccccc3c2=O)C[C@@H](OCc2ccc(CO)cc2)O1)N1CCCCCCC1,5%[9.22 µM],1.3µM*,0%,i,i
